TDP1 cell noCPT: qHTS for Inhibitors of human tyrosyl-DNA phosphodiesterase 1 (TDP1): qHTS in cells in absence of CPT. DT40 Tdp1-/- hTDP1 cells, no CPT, ATP luminescence, 48 h. Potency, µM (top dose mostly 46.2 µM), most hits filed as inhibitors. 15% of 420,000 active; also: nearly all actives have a fitted effect of over 55% in size
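Compound effects on proliferation are scored in DT40 Tdp1-/-;hTDP1 cells in the absence of CPT. ATP levels (CellTiter-Glo luminescence) are recorded after a ≥48 hr, 37 °C incubation.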
PLK1 PBD inh: PLK1 (human) polo-box domain binding inhibition; P53350; Plk1 PBD binding of FITC phosphopeptide, fluorescence polarization; Potency, µM, actives largely listed as inhibitors; 2.8% of 360,000 active; AID 720504; also: series mostly up to about 57 µM; nearly all actives have a fitted effect of over 65% in size
TDP1 cell CPT: growth inhibition of DT40 Tdp1-/-;hTDP1 cells with camptothecin (screen for TDP1 inhibitors). chicken DT40 Tdp1-/-;hTDP1 cells + 20 nM CPT, ATP luminescence, 48 h. Potency, µM (highest dose often 46.2 µM), usual class: inhibitors. 12% of 420,000 active; also: nearly all actives have a fitted effect of over 55% in size
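Chicken DT40 Tdp1-/- cells complemented with human TDP1, 400 cells/well, exposed to compounds plus 20 nM camptothecin for at least 48 h at 37 C; viability read as ATP content by CellTiter-Glo luminescence.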
TDP1 inh: inhibitors of human tyrosyl-DNA phosphodiesterase TDP1 | recombinant TDP1, AlphaScreen DNA substrate cleavage | Potency, µM (top dose mostly 130 µM), actives largely listed as inhibitors | 0.28% of 350,000 active; also: nearly all actives have a fitted effect of over 40% in size
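Compounds were preincubated with Tdp1 (1 nM final) for 15 min at room temperature before substrate (15 nM final) started a 5 min reaction; beads (10 ug/ml final) were then added for 10 min before AlphaScreen detection.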
KAT2A inh: inhibitors of human GCN5L2 histone acetyltransferase; 0.21% of 390,000 active; GCN5L2 HAT assay, ThioGlo1 CoA-SH fluorescence; AID 504327; Potency, µM (titrated, usually from 58.9 µM), usual class: inhibitors
Target sequence (Q92830 whole entry, looked up): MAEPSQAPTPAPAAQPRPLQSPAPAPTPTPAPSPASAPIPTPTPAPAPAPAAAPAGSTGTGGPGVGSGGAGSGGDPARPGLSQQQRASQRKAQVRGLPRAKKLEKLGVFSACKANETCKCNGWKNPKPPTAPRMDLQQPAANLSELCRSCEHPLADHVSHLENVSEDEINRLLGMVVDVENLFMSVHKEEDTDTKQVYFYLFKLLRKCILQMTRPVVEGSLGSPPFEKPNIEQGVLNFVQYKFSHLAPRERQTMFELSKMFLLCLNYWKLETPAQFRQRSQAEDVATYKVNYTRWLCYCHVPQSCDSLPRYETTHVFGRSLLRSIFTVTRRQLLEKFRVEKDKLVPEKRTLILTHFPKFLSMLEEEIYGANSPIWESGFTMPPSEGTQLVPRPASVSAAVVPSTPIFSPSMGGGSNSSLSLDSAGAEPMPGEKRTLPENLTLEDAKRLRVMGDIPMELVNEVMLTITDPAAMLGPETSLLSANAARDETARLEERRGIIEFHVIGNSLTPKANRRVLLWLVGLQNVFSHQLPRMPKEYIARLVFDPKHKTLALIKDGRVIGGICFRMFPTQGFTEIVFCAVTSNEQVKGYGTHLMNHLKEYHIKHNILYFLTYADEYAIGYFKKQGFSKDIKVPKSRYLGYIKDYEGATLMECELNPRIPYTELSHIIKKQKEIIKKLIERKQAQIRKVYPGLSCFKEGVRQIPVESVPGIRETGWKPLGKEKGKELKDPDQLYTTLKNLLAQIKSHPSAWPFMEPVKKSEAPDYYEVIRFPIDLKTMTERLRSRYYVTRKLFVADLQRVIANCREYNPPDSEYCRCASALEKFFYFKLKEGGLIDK
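Fluorescence readout, Ex340nm/Em540nm: ThioGlo1 (50uM final) reacts with free CoA thiol released as 20nM GCN5L2 acetylates H3(1-25) peptide (75uM) using acetyl-CoA (70uM). Compound and enzyme sat 15 min beforehand; 20 min room-temperature reaction.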
VDR inhibitor: vitamin D3 receptor (human) inhibition; P11473; VDR-SRC2-3 peptide fluorescence polarization, 2 h; Potency, µM, hits mostly inhibitors; 0.93% of 400,000 active; AID 504847
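Compounds are added to VDR with labelled SRC2-3 coactivator peptide and held 2 h at room temperature. Inhibition of the VDR–peptide interaction is then read as a change in fluorescence polarization.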
Numbers stand for hits; . = inactive; ? = inconclusive; / = not tested or not shown; [ ] = remark or other dose. Rows were chosen to be rich in hits. Some 18% of all compounds tested hit in one or more screens of this group. Calls follow the shape of the dose curve; as a rule, active = well fitted curve in the direction sought with a large enough effect; inconclusive = small, poorly fitted or top-dose-only effect, or another doubt; inactive = no such curve, though single readings can be large; an effect the other way counts as inactive or inconclusive.

SMILES	TDP1 cell noCPT	PLK1 PBD inh	TDP1 cell CPT	TDP1 inh	KAT2A inh	VDR inhibitor
COc1ccc(NC(=O)C2CCCN(C(=O)Nc3ccc(F)cc3)C2)cc1OC (stereo not given)	.	.	.	.	.	.
COc1ccc(CN(C)CC(=O)Nc2cccc(S(=O)(=O)N3CCCC3)c2)cc1F	18µM	.	?	.	.	.
O=c1[nH]c(CN2CCN(C/C=C/c3ccccc3)CC2)nc2cc(Cl)ccc12	21µM	.	?	.	.	.
COc1ccccc1C(=O)Nc1nc2ccccc2s1	10µM	.	16µM	/	.	.
O=[N+]([O-])c1cccc(-c2ccc(C(=S)N3CCOCC3)o2)c1	?	.	.	.	.	.
Cc1ccccc1OCc1nnc(SCc2cc(=O)c3cc(F)ccc3[nH]2)n1C	11.6µM	/	13µM	.	.	.
N#CC1=C(c2ccccc2)/C(=C/c2ccccc2)OC1=O	18.4µM	1.06µM	23.1µM	.	.	?
Cc1ccc(OCC(=O)N2CC3(C)CC2CC(C)(C)C3)cc1 (stereo not given)	?	.	?	.	.	.
CCC(=O)N1CCN(c2ccccc2NC(=O)COc2cccc(C)c2)CC1	.	.	?	.	.	.
COc1ccccc1NC(=O)CN1CCN(C(=O)C2CCCO2)CC1 (stereo not given)	.	.	.	.	?	.
COc1ccc(-c2cc(NC=O)c3ncc(-c4ccc(OC)c(OC)c4)n3c2)c(OC)c1	0.033µM	.	0.041µM	/	/	/
Cc1ccc(NNC(N)=S)cc1Cl	?	.	?	/	.	79.4µM
CCN(CC)c1ccc(-c2nc(-c3ccco3)no2)cc1[N+](=O)[O-]	25.9µM	/	?	.	.	.
Cn1cc(-c2nc3cnc(Oc4ccccc4)nc3n(CCC#N)c2=O)c2ccccc21	.	/	.	/	.	.
COc1ccc(C(=O)NNC(=S)NC(=O)c2cccc([N+](=O)[O-])c2)cc1	18µM	.	?	/	/	.
COc1ccc2sc(N(Cc3cccnc3)C(=O)c3cccs3)nc2c1	18µM	/	21µM	.	.	.
CC(=O)Nc1ccc(-c2nnc(SCC(=O)c3ccc4c(c3)Cc3ccccc3-4)n2C)cc1	12µM	.	13µM	.	.	50µM
CCOc1ccc(OCC)c(S(=O)(=O)NCCOC23CC4CC(CC(C4)C2)C3)c1	13µM	.	?	.	.	.
CN(C)C(CNC(=O)c1cccc(S(=O)(=O)N2CCN(c3ccc(F)cc3)CC2)c1)c1ccccc1 (stereo not given)	9.2µM	.	15µM	/	/	.
CCOP(=O)(OCC)C(NC(=O)Nc1ccc(Cl)cc1)c1ccccc1 (stereo not given)	.	.	.	.	.	.
CCOC1=C2[C@@H](CN(S(=O)(=O)c3ccc(C)cc3)[C@H]2c2cccc3ccccc23)[C@H]2C(=O)N(c3ccccc3)C(=O)[C@H]2C1	.	.	.	/	/	/
CC(C)CC(COCc1cccc(C(F)(F)F)c1)N1CCN(C(=O)c2cccc(C(F)(F)F)c2)CCC1=O (stereo not given)	23.1µM	.	16.4µM	.	.	.
Cc1ccc2c(c1)N(C(=O)C1CCN(S(=O)(=O)c3c(C)noc3/C=C/c3ccccc3F)CC1)CCO2	?	/	.	.	.	.
O=C(COc1ccc2c(c1)OCO2)Nc1ccccc1C(F)(F)F	.	.	.	.	.	.
Cc1cc(C)c2c(=O)cc(CSc3nnc(-c4ccccc4)n3C)[nH]c2c1	.	/	.	.	.	.
Fc1ccc(N2CCN(c3ncnc4[nH]ncc34)CC2)cc1	.	/	.	.	.	.
CC(C)N1CCN(C(=O)c2ccc(OC3CCN(CCc4ccccc4)CC3)cc2)CC1	23.1µM	.	?	.	.	.
COc1cc(CN2CC(=O)N(c3ccc(C)c(C)c3)C2=S)cc(OC)c1OC	?	.	?	.	.	.
